Assay [1] has as its target Aldehyde dehydrogenase, mitochondrial (Homo sapiens) (UniProt P05091). Put plainly: qHTS for Inhibitors of the Aldehyde Dehydrogenase Family (ALDH2) Primary screen (AID 2061308; also: nearly all actives have a fitted effect of over 55% in size; also: potency is read from the fitted curve at half-maximal effect). (In general: qHTS replaces the single test concentration by a dilution series.)
Assay [2] concerns the target Retinal dehydrogenase 2 (Homo sapiens) (UniProt O94788). Put plainly: qHTS for Inhibitors of the Aldehyde Dehydrogenase Family (ALDH1A2) Confirmation screens (AID 2061314). Also: nearly all actives have a fitted effect of over 65% in size. Also: potency is read from the fitted curve at half-maximal effect.
Assay [3] has as its target Retinaldehyde dehydrogenase 3 (Homo sapiens) (UniProt P47895). The experiment in a line: qHTS for Inhibitors of the Aldehyde Dehydrogenase Family (ALDH1A3) Primary screen (AID 2061315).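 Also: plate controls were DMSO vehicle for no effect and reference inhibitor for full effect.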
For assay [4] the target is unchanged. Put plainly: qHTS for Inhibitors of the Aldehyde Dehydrogenase Family (ALDH1A3) Validation screen (AID 2061312). Also: % is scaled to controls: 0 for no effect and ±100 for the full control effect; nearly all actives have a fitted effect of over 45% in size.
Assay [5] in a line: BET inhibitor-based combinations targeting novel dependencies in MECOM-rearranged (r) AML: MV-4-11 cell line (AID 2202233). Also: nearly all actives have a fitted effect of over 45% in size. Also: potency is read from the fitted curve at half-maximal effect. In short, it runs like this: (§1)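 First, 500 cells per well were seeded; next, drugs were pinned as 11-point doses; then plates sat 48 hr in the incubator; finally CellTiter-Glo was added and luminescence read, with AUC and Z-AUC computed.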
Assay [6] is described as follows: BET inhibitor-based combinations targeting novel dependencies in MECOM-rearranged (r) AML: AML-191 cell line (AID 2202236; also: nearly all actives have a fitted effect of over 35% in size; also: potency is read from the fitted curve at half-maximal effect). In short, it runs like this:
(§2)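 Each compound was tested at eleven concentrations on cells seeded at 500/well. After two days' incubation, ATP-based luminescence reported viability; responses relative to DMSO and blank wells yielded AUC and cell-line-centred Z-AUC.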

Assay [7] is described as follows: BET inhibitor-based combinations targeting novel dependencies in MECOM-rearranged (r) AML: SET-2 cell line (AID 2202231). Also: nearly all actives have a fitted effect of over 35% in size. Also: potency is read from the fitted curve at half-maximal effect.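 As to viability: plate controls were DMSO treated cells for no effect and wells without cells for full effect.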 The settings on record: SET-2 AML cells viability, CellTiter-Glo luminescence, 48 h; viability: hits give low values, concentration not given here. In short, it runs like this: as §2
On the technique in general: In ATP-based viability assays light output follows the ATP content of the culture.

Assay [8] can be described thus: BET inhibitor-based combinations targeting novel dependencies in MECOM-rearranged (r) AML: AML-194 cell line (AID 2202237; also: nearly all actives have a fitted effect of over 40% in size; also: potency is read from the fitted curve at half-maximal effect). In short, it runs like this:
as §2

In assay [9] the target is Aldehyde dehydrogenase 1A1 (Homo sapiens) (UniProt P00352). The experiment in a line: qHTS for Inhibitors of the Aldehyde Dehydrogenase Family (ALDH1A1) Confirmatory screens (AID 2061316). Also: potency is read from the fitted curve at half-maximal effect; nearly all actives have a fitted effect of over 65% in size.
The nature of assay [10]: BET inhibitor-based combinations targeting novel dependencies in MECOM-rearranged (r) AML: OCI-AML3 cell line (AID 2202232). Also: nearly all actives have a fitted effect of over 35% in size. Also: potency is read from the fitted curve at half-maximal effect. The settings on record: Potency: OCI-AML3 viability. In short, it runs like this: as §2
Assay [11] in a line: BET inhibitor-based combinations targeting novel dependencies in MECOM-rearranged (r) AML: HNT-34 cell line (AID 2202234). Also: potency is read from the fitted curve at half-maximal effect; nearly all actives have a fitted effect of over 35% in size. In outline:
as §1

Assay [12] can be described thus: BET inhibitor-based combinations targeting novel dependencies in MECOM-rearranged (r) AML: UCSD-AML1 cell line (AID 2202235). Also: potency is read from the fitted curve at half-maximal effect; nearly all actives have a fitted effect of over 40% in size. In outline: as §1

Each structure is given as a SMILES string. Records with an inconclusive call do not appear. Unmarked numbers belong to inactive results. Active and inactive are the calls of the source. Calls follow the shape of the dose curve; as a rule, active = well fitted curve in the direction sought with a large enough effect; inconclusive = small, poorly fitted or top-dose-only effect, or another doubt; inactive = no such curve, though single readings can be large; an effect the other way counts as inactive or inconclusive.

Among the data in PubChem BioAssay (NCATS) are Potency and viability values, retold here.

In the case of `Cc1ccc(-c2ccc(=O)n(CC(=O)N(C)C(C)c3ccco3)c2)cc1` (stereo not given), the Potency result in [1] and in assay [3] was “inactive” in each case. For the same compound, the Potency in assay [2] is 2.01 µM (active).

For `Cc1ccc(CNc2ccc(N3CCOCC3)cc2)cc1`, in [1], the Potency entry is “inactive”. In assay [2], the Potency is 11.3 µM (active).

With `COc1ccc(C(=O)CC2(O)C(=O)Nc3c(Cl)ccc(Cl)c32)cc1` (stereo not given), the Potency entry in [1], in assay [4], in assay [3] and in assay [5] was “inactive” in each case. The Potency in assay [6] is 1.05 µM (active).

`C=C(c1ccc(C(=O)O)cc1)c1cc2c(cc1C)C(C)(C)CCC2(C)C`: the Potency entry in [1], in assay [4], in assay [3] and in [8] was “inactive” throughout. In addition, the viability in assay [7] is 115%. The Potency in [5] is 0.148 µM (active).

As for `CC(C)(C)OC(=O)N1CCN(c2ccc(NCc3ccc(-c4ccc(C#N)cc4)nc3)cc2)CC1`, the Potency result in assay [1], in [2] and in assay [3] was “inactive” throughout. In addition, the Potency in assay [9] was 15.9 µM (active).

With `Cc1ccc(S(=O)(=O)c2ncccc2[N+](=O)[O-])cc1`, the Potency is 6.31 µM (active) in assay [1] and 0.449 µM (active) in [2].

For `COCCOC(=O)C1=C(C)NC2=C(C(=O)CC(c3ccccc3OC)C2)C1c1cccc(O)c1` (stereo not given), the Potency entry in [1], in [4] and in assay [3] was “inactive” in each case. Moreover, the Potency was 16.6 µM (active) in assay [7], 7.42 µM (active) in assay [10], 5.25 µM (active) in [5] and 14.8 µM (active) in assay [6].

Consider `O=S(=O)(Nc1nccs1)c1ccc(Nc2nc(-c3ccc(F)cc3)cs2)cc1`, for which the Potency result in assay [1] and in [3] was “inactive” in each case. Moreover, the Potency in assay [2] was 14.2 µM (active); in assay [9], 11.3 µM (active).

As to `c1ccc(Cn2c(-c3ccc(OCC(C4CCNCC4)n4c(-c5ccccc5)nc5ccccc54)cc3)nc3ccccc32)cc1` (stereo not given), the Potency result in [1], in assay [4] and in assay [3] was “inactive” each time. The Potency in assay [10] is 23.5 µM (active); in [11] it was 18.6 µM (active); in [12], 26.3 µM (active); in assay [8], 23.5 µM (active).

With `CC(=O)Nc1sc2c(c1-c1nc3ccccc3s1)CCN(C(C)C)C2`, the Potency result in assay [1] and in assay [3] was “inactive” throughout. For the same compound, the Potency in assay [2] is 28.3 µM (active).

As for `O=C(c1ccc(F)c(F)c1Nc1ccc(I)cc1F)N1CC(O)([C@@H]2CCCCN2)C1`, the Potency result in [1], in [4] and in [3] was “inactive” each time. Besides, the Potency in [11] is 0.742 µM (active); in [12], 0.296 µM (active); in assay [6], 8.33 µM (active); in [8], 7.42 µM (active).

Turning to `N#Cc1ccc(COC[C@H]2O[C@@H](n3c(NCc4ccc(Cl)c(Cl)c4)nc4c(N)ncnc43)[C@H](O)[C@@H]2O)cc1`, the Potency result in [1], in assay [4] and in [3] was “inactive” in each case. Moreover, the Potency in assay [7] is 7.42 µM (active); in assay [10], 2.63 µM (active); in assay [11], 2.95 µM (active); in [12] it was 2.63 µM (active).

Regarding `O=C(Nc1cn[nH]c1-c1nc2ccc(CN3CCOCC3)cc2[nH]1)NC1CC1`, the Potency entry in assay [1], in assay [4] and in assay [3] was “inactive” in each case. The Potency was 4.68 µM (active) in assay [10]; 0.0263 µM (active) in [5]; 0.332 µM (active) in assay [11]; 0.118 µM (active) in assay [12]; 2.09 µM (active) in assay [6]; 2.09 µM (active) in assay [8].

For the compound `CON(C)C(=O)N1N=C(c2cc(F)ccc2F)S[C@@]1(CCCN)c1ccccc1`, the Potency result in assay [1], in assay [4] and in [3] was “inactive” each time. Further, the Potency in assay [7] was 0.0295 µM (active); in [10], 0.0093 µM (active); in [5], 0.0118 µM (active); in assay [12], 0.0105 µM (active); in assay [6], 0.0132 µM (active).

For the compound `CC(O)c1ccc(-c2ccc3ncnc(N4CCOCC4)c3c2)o1` (stereo not given), the values for the Potency in assay [1], in assay [2] and in [9] were 8.91 µM (active), 14.2 µM (active) and 11.3 µM (active), respectively. Also, in [3], the Potency entry is “inactive”.

For the compound `Cc1c(C(=O)OCC2CC2)[nH]c2c1C(=O)CC(c1ccco1)C2` (stereo not given), the Potency result in assay [1] and in assay [3] was “inactive” throughout. In addition, the Potency in assay [2] is 8.96 µM (active); in assay [9] it was 1.59 µM (active).

Regarding `CCCC1(CCC)CCC2(CCN(CCCN(CC)CC)C2)CC1`, the Potency entry in assay [1], in assay [4] and in assay [3] was “inactive” each time. Moreover, the Potency in assay [7] is 5.9 µM (active); in [10], 7.42 µM (active); in assay [5] it was 6.61 µM (active); in assay [11], 4.68 µM (active); in assay [12], 8.33 µM (active); in assay [6] it was 9.34 µM (active). In addition, the Potency in [8] was 9.34 µM (active).

As to `CCC(=O)NS(=O)(=O)c1ccc(-c2c(-c3ccccc3)noc2C)cc1`, the Potency entry in assay [1], in assay [4], in assay [3], in assay [10], in [5] and in assay [6] was “inactive” throughout. Moreover, the Potency result in assay [8] is “inactive”. In [7], the viability is 114%.

Usually viability stands for a read-out of living cells in per cent, often relative to untreated cells.
